The nature of assay [1]: small molecules captured by biotinylated probe aFSTL3 – biochemical, small-molecule microarray, fluorescence 635/667, stem cell growth factor project, primary screen (AID 1064).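 Also: measures binding of the biotinylated anti-FSTL3 antibody to printed compounds.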 The following applies: higher = more signal.
The nature of assay [2]: binders from COS7 lysate, DM2A8 probe, primary screen, torsin A project, cell lysate, small-molecule microarray, fluorescence 635/667 (AID 1065). The following applies: higher = more signal, COS7 lysate expressing mutant human TOR1A.
The nature of assay [3]: small molecules captured by biotinylated probe aFGF2 – biochemical, small-molecule microarray, fluorescence 635/667, stem cell growth factor project, primary screen (AID 1067).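 Also: measures binding of biotinylated aFGF2 protein to printed compounds on slides; z-score merges feature fluorescence and signal-to-noise across triplicate slides.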 The following applies: higher = more signal.
Assay [4] can be described thus: small molecules captured by biotinylated probe aFGF10 – biochemical, small-molecule microarray, fluorescence 635/667, stem cell growth factor project, primary screen (AID 1071).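 Also: score merges 667 nm spot intensity and signal to noise from triplicate slides.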 The following applies: higher = more signal.
Assay [5] deals with Neurogenic locus notch homolog protein 2 (Homo sapiens) (UniProt Q04721). Put plainly: small molecules binding Notch2 protein – biochemical, small-molecule microarray, 635 nm fluorescence, stem cell growth factors, primary screen (AID 1073). The settings on record: higher = more signal.
Assay [6] concerns the target Pro-neuregulin-1, membrane-bound isoform (Homo sapiens) (UniProt Q02297). Kind of assay: small molecules binding neuregulin-1 protein – biochemical, small-molecule microarray, fluorescence 635/667, psychiatric disease protein project, primary screen (AID 1075).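 Also: score combines 667 nm spot fluorescence with signal to noise.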 The settings on record: NRG1 binding, 635 nm fluorescence, higher = more signal.
In assay [7] the test system is Neuregulin-1 EGF-like domain. Kind of assay: small molecules binding NRG1 EGF domain – biochemical, small-molecule microarray, 635 nm fluorescence, primary screen (AID 1081).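 Also: binding of the protein to compounds printed on small-molecule microarray slides.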 The settings on record: higher = more signal.
Assay [8] can be described thus: FRG1 expression reporter modulators in myotubes – cell-based, C2C12 myotubes, firefly/Renilla luciferase, luminescence, FRG1 inhibition for FSHD, primary screen (AID 1084). The following applies: FRG1 promoter luciferase, higher = more signal, called active from +8 up or from −8 down.
The nature of assay [9]: small molecules captured by biotinylated probe aFST – biochemical, small-molecule microarray, fluorescence 635/667, stem cell growth factor project, primary screen (AID 1086).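 Also: score merges 667 nm fluorescence with signal-to-noise of each printed compound spot.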 The settings on record: higher = more signal.
A short description of assay [10]: binders of probe aHhip on microarray, primary screen, stem cell growth factor project, biochemical, small-molecule microarray, fluorescence 635/667 (AID 1087).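 Also: score merges spot fluorescence at 667nm with spot signal to noise ratio.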 The settings on record: higher = more signal.
The subject of assay [11] is PRMT1 (protein arginine N-methyltransferase 1). Put plainly: small molecules binding arginine methyltransferase PRMT1 – biochemical, small-molecule microarray, 635 nm fluorescence, primary screen (AID 1088).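 Also: binding of Prmt1 protein to compounds spotted on small-molecule microarray slides.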 The settings on record: higher = more signal.
Assay [12] in a line: growth effects on S. cerevisiae YJM789 – YJM789 clinical isolate, OD600, 24 h, basal, primary screen (AID 1089).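 Also: growth of clinical yeast isolate S. cerevisiae YJM 789 seeded 1000 cells per well; test concentration not given here.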 The following applies: higher = more signal, called active from +8 up or from −8 down.
Assay [13] is described as follows: S. pombe growth modifiers, basal conditions – strain 972, OD600, 24 h, no modulator, primary screen (AID 1090).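 Also: basal condition with compound alone and no growth modifier present; test concentration not given here.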 The following applies: S. pombe 972 growth, higher = more signal, called active from +8 up or from −8 down.
A short description of assay [14]: budding yeast growth modifiers under rapamycin – strain BY4716, OD600, 96 h, primary screen (AID 1091). Also: test concentration not given here. The settings on record: S. cerevisiae BY4716 + rapamycin, higher = more signal, called active from +8 up or from −8 down.
Assay [15] has as its target Torsin-1A-interacting protein 2 (Homo sapiens) (UniProt Q8NFQ8). Kind of assay: small molecules binding lysate-expressed LULL1 – cell lysate, human LULL1 lysate, 635/667 nm fluorescence, primary screen (AID 1092).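 Also: probe is lysate of COS7 cells overexpressing human LULL1; score merges per-feature 667 nm fluorescence with signal-to-noise.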 The settings on record: small-molecule microarray, hLULL1 lysate binding, 635 nm fluorescence; higher = more signal.
A short description of assay [16]: optical density change of DRC41 E. coli – strain DRC41, OD650, 24 h, E. coli filamentation project, primary screen (AID 1093).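 Also: MC1000 strain lacking acrAB efflux and sulA so SOS filamentation is blocked; test concentration not given here.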 The settings on record: E. coli DRC41 growth, higher = more signal, called active from +8 up or from −8 down.
The nature of assay [17]: probe aLefty2 binding to arrayed compounds – biochemical, biotinylated probe, 635/667 nm fluorescence, primary screen (AID 1094).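 Also: score merges spot fluorescence near 667 nm with spot signal-to-noise ratio.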 The settings on record: small-molecule microarray, higher = more signal.
In assay [18] the test system is Noggin (protein binding on small-molecule microarray). Put plainly: small molecules binding Noggin protein – biochemical, 635/667 nm fluorescence, primary screen (AID 1095).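 Also: score merges 667 nm feature fluorescence with signal to noise over triplicate slides.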 The following applies: 635 nm fluorescence, higher = more signal.
Assay [19] concerns the target Neurogenic locus notch homolog protein 3 (Homo sapiens) (UniProt Q9UM47). Put plainly: small molecules binding NOTCH3 protein – biochemical, 635/667 nm fluorescence, primary screen (AID 1096). The settings on record: small-molecule microarray, 635 nm fluorescence, higher = more signal.
The nature of assay [20]: probe aEGFR binding to arrayed compounds – biochemical, biotinylated probe, 635/667 nm fluorescence, primary screen (AID 1097).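 Also: probe is a biotinylated anti-EGFR antibody binding compounds printed on slides; score combines fluorescence near 667 nm and signal to noise of each spot.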 The following applies: small-molecule microarray, higher = more signal.

Calls of active or inactive are those of the source.

Chain of Neurogenic locus notch homolog protein 2 (Homo sapiens) (Q04721 whole entry, looked up, canonical isoform): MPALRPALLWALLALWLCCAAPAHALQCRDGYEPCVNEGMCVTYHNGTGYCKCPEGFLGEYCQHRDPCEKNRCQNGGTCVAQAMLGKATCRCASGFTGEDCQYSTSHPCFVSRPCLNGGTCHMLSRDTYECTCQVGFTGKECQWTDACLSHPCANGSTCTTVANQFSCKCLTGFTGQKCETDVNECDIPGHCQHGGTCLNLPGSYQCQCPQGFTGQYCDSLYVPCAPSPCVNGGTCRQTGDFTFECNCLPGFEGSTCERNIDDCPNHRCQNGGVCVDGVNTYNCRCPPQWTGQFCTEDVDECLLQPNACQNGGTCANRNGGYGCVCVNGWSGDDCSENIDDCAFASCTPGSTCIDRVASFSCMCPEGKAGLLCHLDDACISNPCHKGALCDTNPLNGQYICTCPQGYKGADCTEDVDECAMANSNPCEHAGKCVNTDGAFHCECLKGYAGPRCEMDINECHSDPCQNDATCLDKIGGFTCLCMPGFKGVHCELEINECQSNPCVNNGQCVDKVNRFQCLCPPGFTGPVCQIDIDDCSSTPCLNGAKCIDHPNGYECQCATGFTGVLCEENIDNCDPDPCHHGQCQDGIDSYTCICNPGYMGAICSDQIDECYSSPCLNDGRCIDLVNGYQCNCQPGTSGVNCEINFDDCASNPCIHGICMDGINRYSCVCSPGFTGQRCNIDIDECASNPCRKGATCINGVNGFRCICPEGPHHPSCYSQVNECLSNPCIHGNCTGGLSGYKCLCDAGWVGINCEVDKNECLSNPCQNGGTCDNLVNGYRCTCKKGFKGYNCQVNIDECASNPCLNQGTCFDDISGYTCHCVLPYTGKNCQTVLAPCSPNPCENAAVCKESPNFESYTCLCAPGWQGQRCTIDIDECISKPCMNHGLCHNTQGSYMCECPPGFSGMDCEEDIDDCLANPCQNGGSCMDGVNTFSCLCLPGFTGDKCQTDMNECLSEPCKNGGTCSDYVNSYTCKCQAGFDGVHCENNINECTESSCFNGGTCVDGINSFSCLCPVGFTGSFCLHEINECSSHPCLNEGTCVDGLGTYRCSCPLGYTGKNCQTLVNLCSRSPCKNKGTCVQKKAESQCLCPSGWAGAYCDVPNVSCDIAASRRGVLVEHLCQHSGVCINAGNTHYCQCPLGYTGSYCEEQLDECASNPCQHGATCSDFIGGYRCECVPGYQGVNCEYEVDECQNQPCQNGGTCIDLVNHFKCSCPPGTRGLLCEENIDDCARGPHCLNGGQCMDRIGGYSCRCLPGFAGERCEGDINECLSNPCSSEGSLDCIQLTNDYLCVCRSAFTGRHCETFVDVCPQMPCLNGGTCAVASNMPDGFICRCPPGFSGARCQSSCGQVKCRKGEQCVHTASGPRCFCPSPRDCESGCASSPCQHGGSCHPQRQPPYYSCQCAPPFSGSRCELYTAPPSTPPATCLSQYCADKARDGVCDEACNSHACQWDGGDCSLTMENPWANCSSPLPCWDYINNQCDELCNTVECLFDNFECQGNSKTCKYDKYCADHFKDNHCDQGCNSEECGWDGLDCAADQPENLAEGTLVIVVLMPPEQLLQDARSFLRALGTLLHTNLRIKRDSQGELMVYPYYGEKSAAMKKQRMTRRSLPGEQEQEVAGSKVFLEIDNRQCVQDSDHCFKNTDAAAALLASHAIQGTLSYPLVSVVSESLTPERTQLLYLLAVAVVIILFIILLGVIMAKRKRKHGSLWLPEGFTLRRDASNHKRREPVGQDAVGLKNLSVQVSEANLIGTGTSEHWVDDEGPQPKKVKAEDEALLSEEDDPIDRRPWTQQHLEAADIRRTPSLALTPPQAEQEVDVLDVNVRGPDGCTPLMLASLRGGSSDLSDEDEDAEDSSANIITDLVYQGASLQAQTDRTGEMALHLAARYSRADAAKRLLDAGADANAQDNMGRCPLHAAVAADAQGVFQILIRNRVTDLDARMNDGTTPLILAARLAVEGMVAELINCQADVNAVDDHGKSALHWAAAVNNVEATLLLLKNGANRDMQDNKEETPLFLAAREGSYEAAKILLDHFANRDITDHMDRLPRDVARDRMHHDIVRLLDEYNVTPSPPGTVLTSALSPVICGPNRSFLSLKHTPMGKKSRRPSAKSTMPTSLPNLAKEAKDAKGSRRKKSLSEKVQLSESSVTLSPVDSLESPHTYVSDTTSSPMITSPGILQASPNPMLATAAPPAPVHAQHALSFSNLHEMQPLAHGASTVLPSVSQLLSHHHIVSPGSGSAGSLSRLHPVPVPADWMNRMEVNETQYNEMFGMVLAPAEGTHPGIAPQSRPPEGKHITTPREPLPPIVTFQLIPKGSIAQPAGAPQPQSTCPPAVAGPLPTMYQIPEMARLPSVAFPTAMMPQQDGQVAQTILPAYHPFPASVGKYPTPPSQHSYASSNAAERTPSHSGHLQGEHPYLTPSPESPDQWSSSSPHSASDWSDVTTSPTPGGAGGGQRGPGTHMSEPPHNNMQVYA
Chain of Torsin-1A-interacting protein 2 (Homo sapiens) (Q8NFQ8 whole entry, looked up): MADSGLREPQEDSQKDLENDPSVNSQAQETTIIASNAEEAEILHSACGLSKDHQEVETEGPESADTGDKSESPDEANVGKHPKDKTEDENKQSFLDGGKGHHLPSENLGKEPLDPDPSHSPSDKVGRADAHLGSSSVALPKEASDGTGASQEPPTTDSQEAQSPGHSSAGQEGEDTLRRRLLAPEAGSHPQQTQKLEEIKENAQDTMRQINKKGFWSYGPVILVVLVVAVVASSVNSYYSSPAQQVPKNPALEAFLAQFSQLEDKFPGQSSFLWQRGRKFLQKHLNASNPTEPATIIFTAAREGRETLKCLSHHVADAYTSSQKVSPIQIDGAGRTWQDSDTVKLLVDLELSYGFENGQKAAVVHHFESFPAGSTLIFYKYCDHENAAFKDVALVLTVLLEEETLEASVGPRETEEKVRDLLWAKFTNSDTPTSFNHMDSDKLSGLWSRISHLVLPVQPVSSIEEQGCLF
Chain of Pro-neuregulin-1, membrane-bound isoform (Homo sapiens) (Q02297 whole entry, looked up, the tested form may be a part, canonical isoform): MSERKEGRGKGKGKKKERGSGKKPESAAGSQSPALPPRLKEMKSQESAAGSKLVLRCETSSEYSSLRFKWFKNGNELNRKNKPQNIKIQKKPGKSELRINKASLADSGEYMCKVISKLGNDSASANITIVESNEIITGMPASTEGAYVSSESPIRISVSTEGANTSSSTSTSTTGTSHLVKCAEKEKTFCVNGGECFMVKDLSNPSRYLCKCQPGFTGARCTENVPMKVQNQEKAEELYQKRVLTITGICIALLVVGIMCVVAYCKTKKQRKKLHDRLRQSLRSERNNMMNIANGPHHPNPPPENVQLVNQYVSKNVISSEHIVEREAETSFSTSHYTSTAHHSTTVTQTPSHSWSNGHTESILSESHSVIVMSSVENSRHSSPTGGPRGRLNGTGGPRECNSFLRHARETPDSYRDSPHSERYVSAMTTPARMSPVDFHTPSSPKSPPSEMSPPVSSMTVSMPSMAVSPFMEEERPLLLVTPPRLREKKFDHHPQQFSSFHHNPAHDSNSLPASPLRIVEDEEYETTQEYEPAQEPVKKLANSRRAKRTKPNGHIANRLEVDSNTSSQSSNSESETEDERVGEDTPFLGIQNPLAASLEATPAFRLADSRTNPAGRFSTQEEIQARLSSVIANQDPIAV

For the molecule `COc1ccc([Si](C)(C)[C@@H]2[C@@H](CCn3cc([C@H](O)c4ccccc4)nn3)O[C@]3(C(=O)N(c4ccccc4)c4ccccc43)[C@H]2C)cc1`, the composite z-score is -0.162 in assay [1]; 0.297 in assay [2]; -0.0824 in assay [3]; 0.211 in assay [4]; 0.0701 in assay [5]; 0.336 in [6]. The composite z-score in assay [7] was 0.75; in [9], -0.0029; in [10] it was -0.122; in [11] it was 1.11; in assay [15], 0.986; in assay [17] it was -0.0998. For the same molecule, the composite z-score in [18] was 0.431; in [19], 0.281; in assay [20], -0.0452. The z-score in assay [8] was -0.587 (inactive); in [12], -0.613 (inactive); in assay [13], -0.101 (inactive); in assay [14] it was 1.43 (inactive); in assay [16], 1.15 (inactive).
`CN1C(=O)C2C(C1=O)C1C=C(CCCO)C2C(c2cccs2)N1Cc1cc2c(cc1Br)OCO2` (stereo not given): the composite z-score in assay [1] was -0.262; in assay [2] it was 0.725; in assay [3] it was 0.131; in assay [4], 0.645; in [5], 1.62; in [6], 2.19. The composite z-score was 1.28 in assay [7]; 1.6 in [9]; -0.109 in assay [10]; 1.54 in [11]; 3.41 in assay [15]; 0.0923 in assay [17]. Also, the composite z-score came to 0.639 in assay [18], 1.03 in assay [19] and 0.095 in assay [20]. The z-score in assay [8] was -3.26 (inactive); in assay [12], -0.653 (inactive); in assay [13], -1.25 (inactive); in assay [14], -0.631 (inactive); in assay [16] it was 1.12 (inactive).
`CC(C)=CCCC(C)=CC(O)C1C=CC2C(=O)N(c3ccccc3)C(=O)C2N1Nc1ccccc1F` (stereo not given): the composite z-score in assay [1] is -0.0417; in assay [2], -0.113; in assay [3] it was -0.138; in assay [4] it was 0.498; in assay [5], 0.765; in assay [6], 1.49. Also, the composite z-score in assay [7] was 1.09; in [9], -0.174; in [10] it was -0.329; in assay [11], 0.945; in [15], 2.41; in assay [17], -0.166. Moreover, the composite z-score is -0.0409 in assay [18], 0.761 in assay [19] and -0.0828 in assay [20]. In addition, the z-score in [8] was 0.314 (inactive); in [12], -1.23 (inactive); in assay [13], -0.347 (inactive); in assay [14], -0.707 (inactive); in assay [16] it was 0.401 (inactive).
Take `O=C1C[C@@](C(=O)NCC(F)(F)F)(c2ccc([N+](=O)[O-])cc2)[C@@H](c2ccc(CO)cc2)N1CC12CC3CC(CC(C3)C1)C2`: the composite z-score was 0.213 in assay [1]; 0.244 in [2]; 0.134 in assay [3]; 1.15 in assay [4]; 1.19 in assay [5]; 0.812 in assay [6]. The composite z-score in assay [7] worked out at 1.32; in [9], 0.724; in assay [10], 0.914; in assay [11], 1.55; in assay [15], 2.05; in assay [17], 0.426. Besides, the composite z-score in assay [18] was determined as 1.26; in assay [19], 0.614; in [20] it was 0.751. Besides, the z-score was -2.42 (inactive) in [8]; 0.263 (inactive) in assay [12]; -1.03 (inactive) in [13]; 1.77 (inactive) in [14]; -0.49 (inactive) in assay [16].
For the molecule `C=CCNC(=O)[C@@H]1[C@H]2C(=O)O[C@H](c3ccccc3)[C@H](c3ccccc3)N2[C@H](c2ccc(O)cc2)[C@@]12C(=O)Nc1ccc(C#CCC(C(=O)OC)C(=O)OC)cc12`, the composite z-score in [1] was -0.174; in [2], 0.198; in [3], -0.18; in assay [4], 0.163; in assay [5] it was 0.162; in assay [6], 0.749. For the same molecule, the composite z-score in [7] was 0.95; in [9] it was 0.249; in [10] it was 0.0623; in assay [11] it was 1.55; in [15], 2.32; in [17], 0.0539. Besides, the composite z-score in assay [18] was 0.482; in [19], 0.387; in [20] it was -0.187. For the same molecule, the z-score in [8] is 1.03 (inactive); in assay [12] it was 1.66 (inactive); in assay [13], 0.918 (inactive); in assay [14], 1.12 (inactive); in assay [16] it was -0.311 (inactive).
